Measured values published in the supplement of paper PMC10127200.
Structures can show the parent of a compound that is named as a salt.

Key:
Test in all cases: Euclidean distance of Cell Painting phenotypic profile (signed KS, 77 features) to DMSO centroid (dimensionless distance); 5 or 10 uM (library dependent); higher = stronger phenotypic change vs DMSO (phenoactivity)
Conditions in all cases: 48 h
786-O = test system: 786-O
Outline: (§1)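 Phenoactivity is computed as Euclidean distance to the median vehicle profile. The profiles, drawn from 77 Harmony features scored as signed Kolmogorov-Smirnov statistics versus same-plate vehicle wells, were corrected for plate position, correlation-weighted and replicate-averaged at the top dose. Stained cells were imaged confocally at 20X (9 fields/well) after 48 h with library compounds at 10 or 5 uM, 0.1% DMSO final, in five cancer lines and a healthy fibroblast line.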

A549 = test system: A549
Outline: as §1

DU145 = test system: DU145
Outline: as §1

FB = test system: FB
Outline: as §1

HEPG2 = test system: HEPG2
Outline: as §1

OVCAR4 = test system: OVCAR4
Outline: as §1

| SMILES | Euclidean distance (786-O) | Euclidean distance (A549) | Euclidean distance (DU145) | Euclidean distance (FB) | Euclidean distance (HEPG2) | Euclidean distance (OVCAR4) |
| --- | --- | --- | --- | --- | --- | --- |
| CC1(C)CCC(CN2CCN(c3ccc(C(=O)NS(=O)(=O)c4ccc(NCC5CCOCC5)c([N+](=O)[O-])c4)c(Oc4cnc5[nH]ccc5c4)c3)CC2)=C(c2ccc(Cl)cc2)C1 | 2.06 | 1.55 | 1.25 | 0.81 | 1.11 | 1.16 |
| COc1cc(C(=O)NCc2ccc(OCCN(C)C)cc2)cc(OC)c1OC [Tribenzagan Hydrochloride] | 1.18 | 1.99 | 1.05 | 1.12 | 1.07 | 1.09 |
| Nc1ccc(/N=N/c2ccccc2)c(N)n1 [Phenazopyridine HCl] | 1.22 | 0.654 | 0.961 | 1.04 | 1.07 | 0.739 |
| CN[C@@H]1[C@@H](O)[C@@H](O[C@@H]2[C@@H](O)[C@H](O[C@H]3OC(CN)=CC[C@H]3N)[C@@H](N)C[C@H]2N)OC[C@]1(C)O [Sisomicin sulfate] | 1.2 | 1.53 | 0.985 | 0.996 | 0.672 | 1.05 |
| CCc1cc(C(N)=O)ccc1-n1nc(C(C)C)c2c(-n3cnc(-c4cnn(C)c4)c3)ccnc21 | 3.26 | 3.06 | 3.79 | 3.38 | 3.38 | 2.86 |
| CC[C@H]1OC(=O)[C@H](C)[C@@H](O[C@H]2C[C@@](C)(OC)[C@@H](O)[C@H](C)O2)[C@H](C)[C@@H](O[C@@H]2O[C@H](C)C[C@H](N(C)C)[C@H]2O)[C@](C)(OC)C[C@@H](C)C(=O)[C@H](C)[C@@H](O)[C@]1(C)O [Clarithromycin] | 0.952 | 0.722 | 0.938 | 0.905 | 0.629 | 0.909 |
| CC(=O)OCC(CCn1cnc2cnc(N)nc21)COC(C)=O [Famciclovir] | 1 | 0.742 | 0.892 | 0.846 | 0.598 | 1.57 |
| CC(C)(C)C(=O)OCOC(=O)[C@@H]1N2C(=O)[C@@H](/N=C/N3CCCCCC3)[C@H]2SC1(C)C [Pivmecillinam hydrochloride] | 1.23 | 1.69 | 0.728 | 0.994 | 0.59 | 1.14 |
| O=C(c1cccc(Cl)c1F)N1CCN(Cc2cccc(Nc3nccs3)n2)CC1 | 2.99 | 3.18 | 1.34 | 2.34 | 2.74 | 2.83 |
| O=C(/C=C/c1ccc(O)cc1)c1ccc(O)cc1O [Isoliquiritigenin] | 0.936 | 1.2 | 1.16 | 0.82 | 0.786 | 0.885 |
| O=C(O)c1cc(O)c2c(c1)[C@@H]([C@H]1c3cc(C(=O)O)cc(O)c3C(=O)c3c(O[C@@H]4O[C@H](CO)[C@@H](O)[C@H](O)[C@H]4O)cccc31)c1cccc(O[C@@H]3O[C@H](CO)[C@@H](O)[C@H](O)[C@H]3O)c1C2=O [Sennoside B] | 1.31 | 0.866 | 0.808 | 0.988 | 0.382 | 0.952 |
| COc1ccc(-c2cc(=O)c3c(OC)c(OC)c(OC)c(OC)c3o2)cc1OC [Nobiletin] | 0.695 | 0.706 | 1 | 0.95 | 1.47 | 0.897 |
| NC(=O)N[C@@H](CCC(=O)O)C(=O)O [Carglumic Acid] | 1.22 | 0.653 | 0.949 | 1.06 | 0.389 | 0.68 |
| O=C(O)CCCC[C@@H]1SC[C@@H]2NC(=O)N[C@@H]21 [Biotin (Vitamin B7)] | 0.776 | 0.871 | 0.982 | 0.902 | 0.533 | 1.23 |
| Nc1ncnc2c1ncn2[C@@H]1O[C@H](CO)[C@@H](O)[C@H]1O [Adenosine] | 1.13 | 2.77 | 1.12 | 0.92 | 0.753 | 1.22 |
| CCN(CC)CCNC(=O)c1cc(Cl)c(N)cc1OC [Metoclopramide HCl] | 0.662 | 0.513 | 0.62 | 0.54 | 0.614 | 0.647 |
| C=CC(=O)Nc1ccc2ncnc(Nc3cccc(Br)c3)c2c1 | 1.72 | 2.07 | 1.78 | 2.78 | 1.47 | 2.99 |
| CCc1cccc(CC)c1NC(=O)N1Cc2[nH]nc(NC(=O)c3ccc(N4CCN(C)CC4)cc3)c2C1 | 2.54 | 2.75 | 2.46 | 3.44 | 2.47 | 2.78 |
| CCOc1ccccc1OC(c1ccccc1)C1CNCCO1 (stereo not given) [Reboxetine mesylate] | 1.05 | 0.873 | 2.32 | 0.844 | 2.49 | 0.786 |
| COc1ccnc2[nH]cc(C(=O)C(=O)N3CCN(C(=O)c4ccccc4)C[C@H]3C)c12 | 0.998 | 1.1 | 0.533 | 0.737 | 0.554 | 1.47 |
| CCOc1ccn(-c2ccc(F)cc2)c(=O)c1C(=O)Nc1ccc(Oc2ccnc(N)c2Cl)c(F)c1 | 1.2 | 3.4 | 1.66 | 2.27 | 1.66 | 2.55 |
| O=c1oc2ccccc2c(O)c1Cc1c(O)c2ccccc2oc1=O [Dicoumarol] | 0.633 | 0.618 | 0.712 | 0.872 | 0.701 | 0.783 |
| CCCCCOC(=O)Nc1nc(=O)n([C@@H]2O[C@H](C)[C@@H](O)[C@H]2O)cc1F [Capecitabine] | 1.77 | 0.754 | 1.15 | 0.899 | 0.821 | 1.23 |

| SMILES | Euclidean distance (786-O) | Euclidean distance (A549) | Euclidean distance (DU145) | Euclidean distance (FB) | Euclidean distance (HEPG2) | Euclidean distance (OVCAR4) |
| --- | --- | --- | --- | --- | --- | --- |
| Cc1oc(=O)oc1CN1CCN(c2cc3c(cc2F)c(=O)c(C(=O)O)c2n3C(C)S2)CC1 (stereo not given) [Prulifloxacin (NM441. AF 3013)] | 1.38 | 0.71 | 0.968 | 0.785 | 1.9 | 0.841 |
| O=C(O)CC(O)(CC(=O)O)C(=O)O [Citric acid] | 0.88 | 0.725 | 1.02 | 0.899 | 0.774 | 0.991 |
| COc1c(-c2ccc3cc(NS(C)(=O)=O)ccc3c2)cc(-n2ccc(=O)[nH]c2=O)cc1C(C)(C)C [Dasabuvir(ABT-333)] | 1.78 | 1.78 | 1.27 | 1.48 | 1.05 | 1.42 |
| CS(=O)(=O)OCCCCOS(C)(=O)=O [Busulfan] | 1.22 | 0.648 | 0.667 | 0.953 | 0.977 | 1.95 |
| Cc1c(N)c(=O)n(-c2ccccc2)n1C [4-Aminoantipyrine] | 1.29 | 0.968 | 1.5 | 0.907 | 0.845 | 1.32 |
| CN1CCC(OC(c2ccccc2)c2ccccc2)CC1 [Diphenylpyraline hydrochloride] | 0.93 | 0.611 | 2.19 | 1.17 | 0.532 | 0.876 |
| Cc1nc(=O)c2cc(CN(C)c3ccc(C(=O)N[C@@H](CCC(=O)O)C(=O)O)s3)ccc2[nH]1 [Raltitrexed] | 1.96 | 2.87 | 0.703 | 0.633 | 2.39 | 2.76 |
| CO[C@H]1C[C@@H]2CC[C@@H](C)[C@@](O)(O2)C(=O)C(=O)N2CCCC[C@H]2C(=O)O[C@H]([C@H](C)C[C@@H]2CC[C@@H](OCCO)[C@H](OC)C2)CC(=O)[C@H](C)/C=C(\C)[C@@H](O)[C@@H](OC)C(=O)[C@H](C)C[C@H](C)/C=C/C=C/C=C/1C [Everolimus (RAD001)] | 2.45 | 1.83 | 2.74 | 3.19 | 1.73 | 1.9 |
| C[C@@H]1CCO[C@H]2Cn3cc(C(=O)NCc4ccc(F)cc4F)c(=O)c(O)c3C(=O)N12 | 1.38 | 1.81 | 1.15 | 1 | 1.37 | 1.79 |
| Cc1c(C(=O)Nc2ccc(N3C[C@@H](C)O[C@@H](C)C3)nc2)cccc1-c1ccc(OC(F)(F)F)cc1 [LDE225 (NVP-LDE225.Erismodegib)] | 0.757 | 1.2 | 0.747 | 0.782 | 1.4 | 1.38 |
| CN1CCN(c2cc3c(cc2F)c(=O)c(C(=O)O)cn3-c2ccc(F)cc2)CC1 [Difloxacin hydrochloride] | 1.51 | 0.685 | 0.906 | 1.1 | 0.824 | 1.17 |
| c1ccc2c(CCNc3ccc(Nc4ccncc4)cc3)c[nH]c2c1 | 2.61 | 2.76 | 1.77 | 2.87 | 2.65 | 3.75 |
| O=C(NC1CCN(CCCCC2(C(=O)NCC(F)(F)F)c3ccccc3-c3ccccc32)CC1)c1ccccc1-c1ccc(C(F)(F)F)cc1 [Lomitapide Mesylate] | 5.45 | 4.4 | 6.1 | 5.88 | 5.29 | 5.65 |
| N#C[C@@H]1CCCN1C(=O)CNC12CC3CC(CC(O)(C3)C1)C2 [Vildagliptin (LAF-237)] | 1.09 | 1.02 | 1.43 | 0.918 | 0.836 | 1.21 |
| Nc1cc(Cl)c(N=C2NCCN2)c(Cl)c1 [Apraclonidine HCl] | 0.986 | 1.57 | 0.828 | 1.25 | 0.638 | 2 |
| O=C(C[S+]([O-])Cc1ccco1)NC/C=C\COc1cc(CN2CCCCC2)ccn1 (stereo not given) [Lafutidine] | 0.976 | 1.04 | 1.52 | 1.4 | 2.06 | 1.4 |
| CS(=O)(=O)Nc1cc2occ(NC=O)c(=O)c2cc1Oc1ccccc1 [Iguratimod] | 0.942 | 0.587 | 2.23 | 1.05 | 0.878 | 0.85 |
| CC(NCCc1ccc(O)cc1)C(O)c1ccc(O)cc1 (stereo not given) [Ritodrine HCl] | 1.08 | 0.752 | 0.998 | 1.01 | 0.393 | 0.728 |
| COc1ccc(C2C(=O)c3ccccc3C2=O)cc1 [Anisindione] | 0.89 | 0.546 | 1.76 | 1.61 | 0.828 | 0.667 |
| Clc1ccc(Nc2nnc(Cc3ccncc3)c3ccccc23)cc1 [Vatalanib (PTK787) 2HCl] | 1.01 | 1.05 | 1.47 | 1.53 | 1.42 | 1.29 |
| CCC(CC)(NC(=O)C(C)C)C(=O)N[C@@H](CCCN=C(N)N)C(=O)NC1(C(=O)NC(c2ccc(F)cc2)c2ccc(F)cc2)CCCC1 | 0.761 | 0.796 | 1.14 | 0.736 | 0.712 | 0.893 |
| CNC(=O)CN(CCN(CCN(CC(=O)[O-])CC(=O)NC)CC(=O)[O-])CC(=O)[O-].O.[Gd+3] [Gadodiamide Hydrate] | 1.58 | 0.803 | 1.3 | 1.38 | 0.469 | 0.986 |
